Test results reported in ChEMBL document CHEMBL3988442, “University of Dundee, Small-Polar-MMV Screening Library” (2021).

Experiments:
[1] = target: T1, Aspartate--tRNA(Asp/Asn) ligase (Mycobacterium tuberculosis (strain ATCC 25618 / H37Rv)) (UniProt P9WFW3); assay: Assay for Asp RNA synthetase-1 from Mycobacterium tuberculosis; assay type: functional; parameters: scale not given: direction of the effect not stated beside the values; conditions: 30 µM; further: in the data most compounds retested in dose-response had high values
T1 sequence (whole entry): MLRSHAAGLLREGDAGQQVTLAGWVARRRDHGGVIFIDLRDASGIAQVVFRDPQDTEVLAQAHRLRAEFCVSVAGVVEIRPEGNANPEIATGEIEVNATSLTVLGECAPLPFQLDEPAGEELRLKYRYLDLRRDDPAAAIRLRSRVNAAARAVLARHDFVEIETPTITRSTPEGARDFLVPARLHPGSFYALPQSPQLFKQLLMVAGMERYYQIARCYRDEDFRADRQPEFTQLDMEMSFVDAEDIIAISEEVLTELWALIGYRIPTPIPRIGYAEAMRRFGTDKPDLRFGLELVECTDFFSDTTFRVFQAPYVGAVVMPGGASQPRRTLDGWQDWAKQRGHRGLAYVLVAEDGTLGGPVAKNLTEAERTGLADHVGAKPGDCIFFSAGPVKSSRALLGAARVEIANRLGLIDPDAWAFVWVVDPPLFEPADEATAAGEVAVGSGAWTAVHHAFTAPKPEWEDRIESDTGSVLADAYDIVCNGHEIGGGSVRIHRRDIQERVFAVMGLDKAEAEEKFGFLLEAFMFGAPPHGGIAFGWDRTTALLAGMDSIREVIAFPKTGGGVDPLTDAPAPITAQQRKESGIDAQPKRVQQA

[2] = target: Shiga toxin 2 (Escherichia coli O157:H7) (UniProt P09385+P09386); assay: E. coli 0.157:H7 Shiga Toxin SOP - stx2 screening assay; assay type: functional; parameters: scale not given: direction of the effect not stated beside the values; conditions: 30 µM

SMILES | Percent Effect [1] [%] | Percent Effect [2] [%]
Cc1nc(N2CCN(C(=O)c3ccc(O)cc3)CC2)c2cnn(C)c2n1 | -1.05 | 3.77
O=C(CCCNC(=O)C1CC1)Nc1cnn(-c2ccccc2Cl)c1 | -4.78 | -29.3
CN(CCNC(=O)NCc1ccncc1)C1CCCC1 | -2.09 | 8.07
COc1ccc(OC)c(C2C3=C(COC3=O)Nc3[nH]nc(C)c32)c1 (configuration not stated) | -2.76 | -22.3
O=c1c2sccc2nc2n1CCN(Cc1cccs1)CC2 | 6.74 | 8.96
COc1ccc(OCc2nc(C(=O)N3CC(O)C3)co2)cc1 | -0.0558 | -45.4
CCN(CC)C(=O)Cn1ccc2cc(NC(=O)C3CCCO3)ccc21 (configuration not stated) | -4.41 | -1.75
CS(=O)(=O)CCC(=O)Nc1cnn(-c2ccccc2Cl)c1 | -3.18 | -52.3
O=C(Nc1nc2c(s1)CCC2)c1cccnc1N1CCOCC1 | -4.4 | -10.3
Cc1cccc(C(=O)NCCCN2CCN(c3ccccc3)CC2)c1 | 0.86 | -54
CCCC(=O)Nc1sc(C(=O)OCC)c(C)c1C#N | -1.82 | 7.46
Cc1cccc(N2CCN(CCNC(=O)C(C)n3cncn3)CC2)c1 (configuration not stated) | 2.75 | 15.6
CCOc1ccc(-n2nnc(C(=O)O)c2-c2ccncc2)cc1 | 3.77 | -21.9
CCN(CC)C(=O)c1nnn(-c2ccc(C)cc2)c1C1CC1 | -1.37 | -1.32
O=C1CCc2cc(-c3csc(CCN4CCCC4=O)n3)ccc2N1 | -0.577 | -10.4
CCOc1ccc(Cl)c(C(=O)NCc2ccc(C(=O)NC)cc2)n1 | -2.66 | 13
COc1cc(CNC(=O)C2CC(=O)N(C(C)C)C2)ccn1 (configuration not stated) | -1.66 | -62.3
c1nc2n(n1)CC(NCc1csc(-c3ccsc3)n1)CC2 (configuration not stated) | -1.92 | -23.2
COCC(C)N(C)C(=O)c1nc(S(C)(=O)=O)n2ccccc12 (configuration not stated) | -0.433 | -13.2
O=C(c1ccoc1)N1CC[C@@H]2O[C@H](COCc3ccccn3)CC[C@@H]21 | 1.36 | -5.78
Cc1nc(CN2CCc3ncnc(C)c3CC2)cs1 | -3.93 | -9.46
CN(C)c1nc2c(c(N3CCC(O)CC3)n1)CN(CC1CCNC1)CC2 (configuration not stated) | 3.47 | -11.1
CCc1nnc2n1CCN(CC(=O)Nc1cc(C(C)(C)C)nn1C)C2 | 0.589 | 28.9

SMILES | Percent Effect [1] [%] | Percent Effect [2] [%]
O=C(NCCO)C1(Cc2cc(-c3ccc(F)cc3F)no2)CCOCC1 | 2.58 | 1.08
COC(=O)CCC(=O)N1CCc2[nH]nc(-c3ccc4c(c3)OCO4)c2C1 | -1.06 | -8.22
CCS(=O)(=O)N1C[C@H]2C[C@H](C(=O)N(C)C)[C@@H](C1)O2 | 3.87 | -5.91
O=C(CN1CCCCC1Cn1cncn1)NCCc1ccc(F)cc1 (configuration not stated) | 3.25 | -5.15
Cc1cc(OCC(=O)NC(C)c2ccc(N3CCOCC3)cc2)no1 (configuration not stated) | 5.44 | -21.7
CCNc1nc2c(s1)C(=O)CN(C(=O)NCCc1ccccc1)C2 | 2.72 | -10.6
CNC(=O)C1CCN(C(=O)c2cccn2Cc2cccs2)CC1 | 0.91 | 11.1
COc1ccc(C[C@H]2CN(c3nnc(C)s3)CC[C@@H]2OC)cc1 | 7.75 | -17.5
CCc1nc(CN2CCN(C(=O)C3CCCCC3)CC2)cs1 | -0.656 | 1.6
CC(=O)N1CCN(C(=O)NCc2csc(Br)c2)CC1 | 0.204 | 5.42
CCC(=O)N1CCC2(COCc3c(C)nc(N(C)C)nc32)C1 (configuration not stated) | 6.18 | -30.5
O=C(CCc1cccnc1)N1CCCC(n2cncn2)C1 (configuration not stated) | -2.66 | 1.94
CCC(=O)N1CCC2(CC1)c1nc[nH]c1CCN2S(C)(=O)=O | -2.17 | 14.6
COc1ccc(F)cc1S(=O)(=O)NCC(c1cccn1C)N(C)C (configuration not stated) | -5.43 | 9.89
O=C(C1SCCc2sccc21)N1CCC(O)CC1 (configuration not stated) | 5.25 | -25.1
CCN1CCC(CNCc2cc(OC)ccc2OC)C1 (configuration not stated) | -3.93 | -21.3
CCc1nnc(CN(C)c2nc(C3CCCC3)nc3c2cnn3C)o1 | -4.57 | 13.2
O=C(c1nc(-c2ccc3cc[nH]c3c2)no1)N1CCCC1 | -0.958 | -77.4
Cc1nc[nH]c1CN1CCN(C(=O)c2cccs2)[C@H]2CS(=O)(=O)C[C@H]21 | -4.62 | 10
NC(=O)c1csc(C(=O)N2CCCC(n3ccnc3)C2)c1 (configuration not stated) | -4.35 | 0.351
Cc1cc(C)c2cc(CNCc3ccccc3)c3nn(C)c(=O)n3c2c1 | -2.43 | -0.711
COC(=O)c1cccn1C1CCN(C(=O)c2cc(F)ccc2F)CC1 | 1.88 | 19.6
CN1CCN(Cc2cscn2)CC(C(=O)N(C)C)C1 (configuration not stated) | -6.57 | -14.6
